# In PubChem BioAssay:
# How the values were obtained:
# Experiment in all cases: Peg3 promoter luciferase inhibitors, potency, dose response, cell-based, HeLa, CREF/GAPDH counter-screen panel (AID 624167)
# PEG-3 [1] = molecular target: PEG-3 (UniProt Q6IN02); conditions: CREF/GAPDH counter-screens; HeLa PEG-Prom luciferase reporter, overnight, run 1, dose range 1, at 100 µM (top of the series) unless noted
# PEG-3 [2] = molecular target: PEG-3 (UniProt Q6IN02); conditions: CREF/GAPDH counter-screens; HeLa PEG-Prom luciferase reporter, overnight, run 2, dose range 1, at 100 µM (top of the series) unless noted
# Rat fibroblasts (CREF) [3] = conditions: CREF/GAPDH counter-screens; run 1, dose range 1, at 100 µM (top of the series)
# Rat fibroblasts (CREF) [4] = conditions: CREF/GAPDH counter-screens; run 2, dose range 1, at 100 µM (top of the series)
# Sequence of PEG-3 (Q6IN02 whole entry, looked up): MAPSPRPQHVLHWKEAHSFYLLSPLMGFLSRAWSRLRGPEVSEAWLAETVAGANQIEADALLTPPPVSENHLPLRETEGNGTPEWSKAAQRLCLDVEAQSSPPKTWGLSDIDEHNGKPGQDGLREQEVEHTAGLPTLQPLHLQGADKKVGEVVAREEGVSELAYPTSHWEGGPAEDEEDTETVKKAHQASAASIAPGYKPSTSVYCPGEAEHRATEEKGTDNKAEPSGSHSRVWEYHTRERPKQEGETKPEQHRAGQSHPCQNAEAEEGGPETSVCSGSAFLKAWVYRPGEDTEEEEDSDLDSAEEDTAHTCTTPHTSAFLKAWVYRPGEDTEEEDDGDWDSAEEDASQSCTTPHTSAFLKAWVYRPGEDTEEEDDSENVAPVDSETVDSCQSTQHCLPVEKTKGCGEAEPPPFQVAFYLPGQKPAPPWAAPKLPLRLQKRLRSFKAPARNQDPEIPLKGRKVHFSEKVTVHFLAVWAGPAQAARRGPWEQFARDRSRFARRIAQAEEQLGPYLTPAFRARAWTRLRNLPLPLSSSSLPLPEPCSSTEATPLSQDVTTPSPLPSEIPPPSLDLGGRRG
Compound,inhibition (PEG-3 [1]) [%],inhibition (PEG-3 [2]),inhibition (Rat fibroblasts (CREF) [3]) [%],inhibition (Rat fibroblasts (CREF) [4]) [%]
CCCC(=O)NC(c1ccccc1)c1ccc2cccnc2c1O (stereo not given),36.8,"71% [run 2, dose range 1, at 25 µM]",59,44.9
COc1ccc(/C=C2/CCCC(CN(C)C)C2=O)cc1 (stereo not given),99.5,98.8%,95.5,68.5
COc1cc(OC)c2cc(C(=O)N/N=C/c3ccccc3O)[nH]c2c1,95.8,95.1%,67.5,65.2
CCCCCCN1C=C/C(=C\C=C(C#N)C#N)c2ccccc21,54.3,78.7%,43.7,89.7
CCCCC(=O)NC(c1ccccc1OC)c1ccc2cccnc2c1O (stereo not given),67.7,68.4%,-8.76,5.38
COc1cc(CNCCCN2CCOCC2)cc(Br)c1OCc1ccc(Cl)cc1,99.2,101%,100,99.1
Cc1cc(C)c2c(N)c(C(=O)Nc3ncc(C)s3)sc2n1,90.9,98.2%,99.2,98.9
O=c1c2ccccc2cnn1-c1nc2ccccc2[nH]1,98.4,99.5%,101,100
CC1=NOC(=O)/C1=C\c1ccc(-c2ccccc2Br)o1,99.2,98.5%,94.2,53.8
COCCCNC(=O)c1ccc(Cn2c(=O)c3ccccc3n(Cc3ccccc3C#N)c2=O)cc1,63.4,64%,40.3,38.4
CCCC(=O)NC(c1ccc(OC)cc1)c1ccc2cccnc2c1O (stereo not given),66.6,88.5%,28.1,99.5
Cc1c(C)c2ccc(OCC(=O)Nc3ccccn3)c(C)c2oc1=O,99.2,93.2%,98.5,97.8
COc1cc(C(=O)N/N=C(\c2ccccc2)c2ccccn2)cc(OC)c1OC,72.6,74.9%,72.1,63.3
CCCN1C=CC(=C2C(=O)c3ccccc3C2=O)C=C1,102,98.2%,100,100
COc1cccc(-c2sc3ccccc3c2-c2ccc(OCCN(C)C)cc2)c1,99.6,98.6%,98.7,99.3
Cc1nc(C)c(C(=O)N/N=C/c2cc(Br)ccc2O)s1,101,101%,52.7,46.2
COC1CC(C)C(OC)c2cc(O)cc(c2O)NC(=O)C(C)=CC=CC(C)C(OC(N)=O)C(C)=CC(C)C1OC (stereo not given),94,100%,97.1,98.6
Cc1ccc(C(=O)Nc2cnc3ccccc3c2)cc1,91.5,98%,83.4,77.7
CN(C)c1ccc(NC(=S)c2ccccn2)cc1,93.1,85.4%,94.4,96.1
O=C(CNCCC1=CCCCC1)Nc1ccc(N2CCCCCC2)cc1,102,102%,99.4,100
Cc1ccc(NC(=S)NC(=O)c2ccc(F)cc2)cc1S(=O)(=O)Nc1ccccc1Cl,70.7,36.1%,-12,91.7
COc1ccc(-n2cc(-c3ccccc3)c3c(N4CCOCC4)ncnc32)cc1,94.2,101%,69.3,67.2
O=C(O)c1cccc(COc2ccc(CO)cc2Cl)c1,97.3,102%,91.5,91.1
O=C(Nc1nc2cc3c(cc2s1)OCO3)C1=COCCO1,88.1,94%,93.7,94
Cc1nn(-c2nc3ccccc3[nH]2)c(=O)c2ccccc12,97.5,96.4%,100,101

Compound,inhibition (PEG-3 [1]) [%],inhibition (PEG-3 [2]),inhibition (Rat fibroblasts (CREF) [3]) [%],inhibition (Rat fibroblasts (CREF) [4]) [%]
Cc1cc(S(=O)(=O)c2ccc(Cl)cc2)nc(S(=O)(=O)c2ccc(Cl)cc2)c1C#N,99.1,101%,98.2,98.8
O=C(CN1C(=O)c2ccccc2S1(=O)=O)c1ccc2c(c1)OCCO2,102,101%,95.2,96
CC(=O)NC(c1ccc(Cl)cc1)c1ccc2cccnc2c1O (stereo not given),97.5,88.3%,4.58,23
Cc1ccccc1CNC(=O)C1CCCN(c2nnc(C)c3c(C)n(-c4ccccc4)nc23)C1 (stereo not given),99,101%,98.3,99.4
CCCC(=O)NC(c1ccc(C(C)C)cc1)c1ccc2cccnc2c1O (stereo not given),95.6,82.8%,17.4,7.77
COc1ccccc1C(=O)Nc1nc2ccccc2[nH]1,99.2,102%,100,99.5
CCCCCN1C=CC(=C2C(=O)c3ccccc3C2=O)C=C1,102,99.1%,98.2,98.3
CCOc1ccc2nc(NC(=O)c3ccccn3)sc2c1,88,83.6%,87.1,83.4
CCCCC(=O)NC(c1ccc(OC)cc1)c1ccc2cccnc2c1O (stereo not given),73.4,80.2%,35.2,28.7
O=C(N/N=C/c1sc(N2CCOCC2)nc1-c1ccccc1)c1cccc(S(=O)(=O)N2CCCC2)c1,63.5,53.5%,-19,87.5
CN(C)c1ccc(C=c2c3ccccc3n3c2cc(-c2ccccc2)[n+]3C)cc1,98.9,102%,101,100
CCCS(=O)(=O)c1cnc(C2COc3ccccc3O2)nc1N (stereo not given),96.2,94.6%,89.5,87.6
O=C(N/N=C/c1cc([N+](=O)[O-])ccc1O)c1ccc(COc2ccc3c(c2)CCC3)o1,52.4,"95.1% [run 2, dose range 1, at 25 µM]",29.5,55.1
Cc1cc(C(=O)Nc2cccc(C(=O)O)c2)oc1C,88.1,85.8%,49.8,52.7
CN(C)c1ccc(/C=C(\C#N)c2ccccn2)cc1,81.8,84.6%,98.2,99
NC1=C(Br)C(=O)c2ncccc2C1=O,99.1,101%,98.1,98.6
COc1ccccc1Nc1nc(-c2sc(NC(=O)c3ccco3)nc2C)cs1,38,52.5%,35.4,40.3
COc1cc(SC)ccc1C(=O)Nc1ncc(C)s1,95.5,98.2%,97.8,97.3
COC1=C(Br)C(=O)c2ncccc2C1=O,99.3,98.6%,95.3,97.8
Cc1ccc(C(=O)Nc2nc3ccccc3[nH]2)cc1,89.8,88.1%,99.2,98.7
Oc1c(I)cc(Cl)c2cccnc12,71.1,41.4%,87,85.5
Cc1ccc(C(C[N+](=O)[O-])Sc2ccc(N)cc2)cc1 (stereo not given),98.7,101%,96.1,96.3
COc1ccc(-c2cc3nc(C)n(N)c(=O)c3s2)cc1,99.2,102%,99,98.9
CN=c1scc(-c2cccs2)n1/N=C/c1ccccc1O,93.6,102%,98.2,97.1
CCn1nc(C)cc1-c1nnc(Sc2ncc([N+](=O)[O-])s2)n1C,102,101%,99.4,98.8

Compound,inhibition (PEG-3 [1]) [%],inhibition (PEG-3 [2]),inhibition (Rat fibroblasts (CREF) [3]) [%],inhibition (Rat fibroblasts (CREF) [4]) [%]
C=CCn1c(C)cc(C(=O)COc2ccc(C)nc2[N+](=O)[O-])c1C,61.3,43.4%,42.2,46.5
CCCn1nc(C(=O)Nc2nc(-c3ccccn3)cs2)c2ccccc2c1=O,84.7,80.4%,7.59,23.2
O=[N+]([O-])c1ccc(S(=O)(=O)c2ccccc2)nc1,99.3,101%,99.3,98.6
CCN(CC)S(=O)(=O)c1cccc(C(=O)N/N=C(\C)c2ccc(O)cc2O)c1,27.3,69.6%,43.3,47.7
O=C(CNC(=O)C(c1ccccc1)c1ccccc1)N/N=C/c1ccc(O)cc1O,53.4,52.3%,28.9,35.6
Cc1c([N+](=O)[O-])cc(N2C(=O)C=CC2=O)cc1[N+](=O)[O-],102,102%,99.5,100
CN(C)c1c([N+](=O)[O-])cc(N2C(=O)C=CC2=O)cc1[N+](=O)[O-],102,102%,101,100
CCc1ccn2cc(-c3ccc4c(c3)OCO4)nc2c1,96,89.2%,-17.6,97.5
COc1ccc(/C=C2\SC(=S)N(CCCC(=O)NNC(=O)c3ccccc3O)C2=O)cc1,89.6,81.1%,23.4,43.3
O=C(OCC(F)(F)F)c1cccc(COc2ccc3ccccc3c2)c1,96.5,92.4%,86.6,85.7
CCCC(=O)NC(c1ccc(C)cc1)c1ccc2cccnc2c1O (stereo not given),96.2,83.5%,3.2,23.3
O=C1C(Cl)=C(Nc2ccccc2)C(=O)c2ccccc21,102,101%,96.9,99.8
O=C(Nc1ncc([N+](=O)[O-])s1)c1ccc2c(c1)OCO2,96.1,89.6%,91.5,91.7
Brc1ccc(N=Nc2ccc3ccccc3n2)cc1,93.5,94.5%,97.1,96.3
O=c1cnnc(N/N=C/c2ccccn2)[nH]1,66.3,58.7%,49.4,51.1
CC(C)Cc1ccc(C(C)C(N)=NCCc2ccccc2)cc1 (stereo not given),97.4,102%,100,99.2
CCCOc1ccc2cc(-c3ccccn3)c(=O)oc2c1,93.5,94.5%,96.1,95.4
COc1cccc2nc3c(C(=O)NCCN(C)C)cccc3cc12,98.9,101%,98,95.2
Cc1ccc2nc(-c3ccc4c(c3)OCCO4)cn2c1,98.2,99.6%,100,99.9
CN1CCC2(CC1)N=C(c1ccc(F)cc1)C(=S)N2C(=O)c1ccc(C(C)(C)C)cc1,102,99%,98.7,68.4
O=C(COc1ccc2c(c1)CCC2)Nc1ccccn1,98.8,94.2%,97.5,94.5
COC(=O)C1C=CC(OC2OC(COC(C)=O)C(OC(C)=O)C(OC(C)=O)C2OC(C)=O)n2c(=O)n(-c3ccccc3)c(=O)n21 (stereo not given),99.8,98.3%,98.1,99.1
COc1ccccc1CNCC(O)Cn1c2ccccc2c2ccccc21 (stereo not given),102,98.7%,99.2,98.9
CCCCC(=O)NC(c1ccccc1)c1ccc2cccnc2c1O (stereo not given),90.4,93.6%,-26,-7.89
CCN(CCO)c1ccc(N=Nc2cc(C)[nH]n2)cc1,95.5,98.9%,99.4,98.6
